Source: PubChem BioAssay (Tox21)
Unmarked numbers belong to inactive results. Records with an inconclusive call do not appear. Where a call stands in place of a potency, no number is given. Activity calls are given as the source filed them. Unless noted, calls come from the whole dose curve; as a rule, active = well fitted curve in the direction sought with a large enough effect in the repeat runs; inconclusive = weak or mixed curves; inactive = no such curve, though single readings can be large; an effect the other way counts as inactive or inconclusive.

Tests used:
[1] = qHTS assay for small molecule agonists of the p53 signaling pathway (AID 651631; calls by dose curve; note: nearly all actives have a fitted effect of over 15% in size)
Method in brief: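 Beta-lactamase reporter activity under p53 response elements was quantified in HCT-116 cells by FRET fluorescence, following 16 h incubation with test compounds at 37 °C and 2 h substrate development at room temperature.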

[2] = qHTS assay for small molecule agonists of the p53 signaling pathway - cell viability (AID 651633; calls by dose curve;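 note: p53RE-bla HCT reporter cells with a stable beta-lactamase p53 reporter; series mostly up to about 83 µM; nearly all actives have a fitted effect of over 30% in size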)
Method in brief: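 p53RE-bla cells were treated with compound for 16 hours at 37 C. Cytotoxicity was then measured as CellTiter-Glo luminescence after 30 min at room temperature.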

[3] = qHTS assay for small molecules that induce genotoxicity in human embryonic kidney cells expressing luciferase-tagged ATAD5 - cell viability (AID 651634; calls by dose curve; note: nearly all actives have a fitted effect of over 25% in size)
Method in brief: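 Quantitative high-throughput format. HEK293T cells expressing ATAD5 fused to luciferase were plated at 2,000 cells/well and treated 15.5 hr with compound versus DMSO. Viability was determined by fluorescent live-cell protease substrate, 30 min at 37C.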

[4] = qHTS assay to test for compound auto fluorescence at 590 nm (red) in HepG2 cells (AID 720674)
Method in brief: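 Seeding: 2,000 HepG2 cells/well, MEM/10% FBS, overnight 37 C. Dosing: compound vs DMSO. Incubation: 1 hr, 37 C, 5% CO2. Read: fluorescence 540 ex/590 em, Rose Bengal sodium as red reference.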

[5] = qHTS assay to test for compound auto fluorescence at 535 nm (green) in HepG2 cells (AID 720675)
[6] = qHTS assay to test for compound auto fluorescence at 460 nm (blue) in HEK293 cells (AID 720678)
Method in brief: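 Measured: blue fluorescence (Ex 405/Em 460 nm) of compound-treated HEK293 cells, incubated overnight at 37C with 5% CO2 and scaled to triamterene equivalents.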

[7] = qHTS assay to test for compound auto fluorescence at 590 nm (red) in HEK293 cells (AID 720679)
Method in brief: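 Using HEK293 cells at 2,000 per well, the screen added 23 nL of each compound after cell attachment and incubated overnight (37C, 5% CO2). The plate reader then captured red-label fluorescence, Ex/Em 540/590nm.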

[8] = qHTS assay to test for compound auto fluorescence at 535 nm (green) in HEK293 cells (AID 720680)
[9] = qHTS assay to test for compound auto fluorescence at 460 nm (blue) in HEK293 cell free culture (AID 720681)
Method in brief: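 Compounds were added to cell-free DMEM with 10% FBS and fluorescence read directly. The blue channel used 405 nm excitation and 460 nm emission, with triamterene as the reference fluorophore.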

[10] = qHTS assay to test for compound auto fluorescence at 535 nm (green) in HEK293 cell free culture (AID 720682)
Method in brief: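 Each library compound, or DMSO control, is added by pintool to medium alone, comprising DMEM and 10% FBS. Emission at 535 nm following 485 nm excitation is quantified against fluorescein.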

[11] = qHTS assay to test for compound auto fluorescence at 590 nm (red) in HepG2 cell free culture (AID 720684)
Method in brief: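 Rose Bengal sodium served as the reference for red signal. Test compounds were dispensed into serum-containing MEM (10% FBS) without cells, and plates were read at 540/590 nm.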

[12] = qHTS assay to test for compound auto fluorescence at 460 nm (blue) in HepG2 cell free culture (AID 720685)
Method in brief: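 Cell-free plates of MEM plus 10% FBS received 23 nL compound or DMSO vehicle; blue-channel (405/460 nm) intensity scored against triamterene as reference fluorophore.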

[13] = qHTS assay to test for compound auto fluorescence at 535 nm (green) in HepG2 cell free culture (AID 720686)
[14] = qHTS assay to test for compound auto fluorescence at 460 nm (blue) in HepG2 cells (AID 720687)
Method in brief: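 HepG2 cells in MEM with 10% FBS, attached overnight at 37 C, were exposed to compound or DMSO for 1 hr at 37 C, 5% CO2. Blue fluorescence was read at 405/460 nm, with triamterene as reference fluorophore.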

[15] = biological target: Glucocorticoid receptor (Homo sapiens) (UniProt P04150); experiment: qHTS assay to identify small molecule agonists of the glucocorticoid receptor (GR) signaling pathway (AID 720691; active = well fitted activation curve with a large enough effect in the signal ratio in the repeat runs, not every such curve was filed as active; the % refers to the signal ratio)
Glucocorticoid receptor (Homo sapiens), sequence (P04150 whole entry, looked up): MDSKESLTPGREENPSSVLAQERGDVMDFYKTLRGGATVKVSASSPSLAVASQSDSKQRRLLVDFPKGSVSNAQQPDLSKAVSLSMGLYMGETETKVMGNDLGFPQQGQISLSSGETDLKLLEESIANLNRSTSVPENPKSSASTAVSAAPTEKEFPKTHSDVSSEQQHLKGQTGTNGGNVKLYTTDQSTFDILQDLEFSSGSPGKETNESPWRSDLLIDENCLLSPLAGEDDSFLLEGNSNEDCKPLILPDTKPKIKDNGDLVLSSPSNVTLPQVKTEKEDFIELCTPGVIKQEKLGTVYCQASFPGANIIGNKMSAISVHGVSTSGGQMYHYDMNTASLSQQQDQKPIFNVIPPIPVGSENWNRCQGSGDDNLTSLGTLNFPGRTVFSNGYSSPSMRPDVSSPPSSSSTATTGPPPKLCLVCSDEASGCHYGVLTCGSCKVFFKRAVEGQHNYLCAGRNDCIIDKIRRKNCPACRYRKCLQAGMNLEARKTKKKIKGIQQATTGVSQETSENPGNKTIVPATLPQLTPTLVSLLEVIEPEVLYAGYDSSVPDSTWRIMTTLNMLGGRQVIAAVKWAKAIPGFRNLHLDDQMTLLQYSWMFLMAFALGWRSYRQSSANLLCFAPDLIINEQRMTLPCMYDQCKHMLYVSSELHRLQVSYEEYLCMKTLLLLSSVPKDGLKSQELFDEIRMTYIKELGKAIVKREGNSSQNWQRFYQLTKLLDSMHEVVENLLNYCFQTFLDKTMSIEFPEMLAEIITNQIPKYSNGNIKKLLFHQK
Method in brief: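 A HeLa cervical cancer line expressing GR and a glucocorticoid response element-driven beta-lactamase gene is treated with compounds for 18 h; LiveBLAzer B/G FRET substrate is then applied and fluorescence read.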

[16] = qHTS assay for small molecules that induce genotoxicity in human embryonic kidney cells expressing luciferase-tagged ATAD5 (AID 651632); note: nearly all actives have a fitted effect of over 15% in size
Method in brief: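 Test compounds were delivered by pin tool onto HEK293T reporter cells (2,000/well) expressing ATAD5 fused to luciferase. After 16 hr at 37C, 5% CO2, Amplite was added for 30 min at room temperature and luminescence was measured.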

[17] = qHTS assay for small molecule disruptors of the mitochondrial membrane potential - cell viability (AID 720634; calls by dose curve;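 note: human HepG2 liver cancer cells; series mostly up to about 83 µM; nearly all actives have a fitted effect of over 20% in size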)
Method in brief: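 Same-well counter-screen: following the MMP dye addition, CellTiter-Glo was added to 1 hr compound-treated HepG2 cells and luminescence read after 30 min at room temperature.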

[18] = qHTS assay to test for compound auto fluorescence at 590 nm (red) in HEK293 cell free culture (AID 720683)
Method in brief: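 Cell-free wells of DMEM with 10% FBS received compound, and intrinsic fluorescence was read at excitation/emission 540/590 nm. Values expressed as equivalence to Rose Bengal sodium.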

[19] = qHTS assay for small molecule disruptors of the mitochondrial membrane potential (AID 720635); note: potency is the fitted concentration of half-maximal effect
Method in brief: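 HepG2 cells exposed to compound 1 hr at 37C, then Mito-MPS dye 30 min. Ratio read of aggregate (540/590 nm) versus monomer (490/535 nm) fluorescence.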

[20] = biological target: Glucocorticoid receptor (Homo sapiens) (UniProt P04150); experiment: qHTS assay to identify small molecule antagonists of the glucocorticoid receptor (GR) signaling pathway (AID 720692; active = well fitted inhibition curve with a large enough effect in the signal ratio in the repeat runs, not every such curve was filed as active; the % refers to the signal ratio)
Method in brief: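 GRE-bla HeLa line, dex-stimulated (5 nM final). Compound exposure 18 h, 37 C. Beta-lactamase FRET read after 2 h RT substrate.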

C=C[Si](OCC)(OCC)OCC
Potency [1]: inactive | Potency [2]: inactive | Potency [3]: inactive | outcome [4]: inactive | outcome [5]: inactive | Potency [6]: inactive | outcome [7]: inactive | outcome [8]: inactive | Potency [9]: inactive | outcome [10]: inactive | outcome [11]: inactive | outcome [12]: inactive | outcome [13]: inactive | outcome [14]: inactive | Potency [15]: inactive

CC/C=C/CCO
Potency [1]: inactive | Potency [16]: inactive | Potency [3]: inactive | Potency [17]: inactive | outcome [4]: inactive | outcome [5]: inactive | Potency [6]: inactive | outcome [7]: inactive | outcome [8]: inactive | Potency [9]: inactive | outcome [18]: inactive | outcome [11]: inactive | outcome [12]: inactive | outcome [13]: inactive | outcome [14]: inactive | Potency [15]: inactive

CCc1ccc(C(=O)C(C)CN2CCCCC2)cc1 (stereo not given)
Potency [1]: inactive | Potency [16]: inactive | Potency [3]: inactive | Potency [17]: inactive | Potency [19]: inactive | outcome [4]: inactive | outcome [5]: inactive | Potency [6]: inactive | outcome [7]: inactive | outcome [8]: inactive | Potency [9]: inactive | outcome [18]: inactive | outcome [11]: inactive | outcome [12]: inactive | outcome [13]: inactive | outcome [14]: inactive | Potency [15]: inactive | Potency [20]: inactive

CCn1nc(Cc2ccccc2)cc1C1CCN(C[C@H]2C[C@H](N(C)[C@@H](C(=O)O)C(C)C)C[C@@H]2c2cccc(F)c2)CC1
Potency [1]: inactive | Potency [16]: inactive | Potency [3]: inactive | Potency [17]: inactive | outcome [4]: inactive | outcome [5]: inactive | Potency [6]: inactive | outcome [7]: inactive | outcome [8]: inactive | Potency [9]: inactive | outcome [10]: inactive | outcome [18]: inactive | outcome [11]: inactive | outcome [12]: inactive | outcome [13]: inactive | outcome [14]: inactive | Potency [15]: inactive | Potency [20]: inactive

Cc1c(Nc2ncccc2C(=O)O)cccc1C(F)(F)F
Potency [1]: inactive | Potency [16]: inactive | Potency [3]: inactive | Potency [17]: inactive | Potency [19]: 9.02 µM (active) | fluorescence, % of fluorescein control [5]: -0.0599% [at 18.6 µM] | fluorescence, % of triamterene [6]: 0.0756% [at 18.6 µM] | fluorescence, % of fluorescent control [7]: 0.0414% [at 18.6 µM] | fluorescence, % of fluorescein [8]: 0.0171% [at 18.6 µM] | fluorescence, % of fluorescent control [9]: -0.115% [at 18.6 µM] | activity change [10]: 0.0935% [at 18.6 µM] | fluorescence, % of fluorescent control [18]: -0.29% [at 18.6 µM] | fluorescence, % of fluorescent control [12]: 0.0612% [at 18.6 µM] | fluorescence, % of fluorescein control [13]: -0.0657% [at 18.6 µM] | fluorescence, % of fluorescent control [14]: 0.0693% [at 18.6 µM]

CCc1cnc(C(=O)O)c(C(=O)O)c1
Potency [1]: inactive | Potency [16]: inactive | Potency [3]: inactive | Potency [17]: inactive | Potency [19]: inactive | outcome [4]: inactive | outcome [5]: inactive | Potency [6]: inactive | outcome [7]: inactive | outcome [8]: inactive | Potency [9]: inactive | outcome [10]: inactive | outcome [18]: inactive | outcome [12]: inactive | outcome [13]: inactive | outcome [14]: inactive

O=C(c1ccc(Cl)cc1)c1ccc(Cl)cc1
Potency [1]: inactive | Potency [16]: inactive | Potency [17]: inactive | outcome [4]: inactive | outcome [5]: inactive | Potency [6]: inactive | outcome [7]: inactive | outcome [8]: inactive | Potency [9]: inactive | outcome [10]: inactive | outcome [18]: inactive | outcome [11]: inactive | outcome [12]: inactive | outcome [13]: inactive | outcome [14]: inactive

CCCCCCC/C=C/C=O
Potency [1]: inactive | Potency [16]: inactive | Potency [3]: inactive | Potency [17]: inactive | outcome [4]: inactive | outcome [5]: inactive | Potency [6]: inactive | outcome [7]: inactive | outcome [8]: inactive | Potency [9]: inactive | outcome [10]: inactive | outcome [18]: inactive | outcome [11]: inactive | outcome [12]: inactive | outcome [13]: inactive | outcome [14]: inactive | Potency [15]: inactive
